Experiments:
Conditions in all cases: concentration: 1 μM, replicates: in singlicate; n = 1
[1] = tested on: MAP3K3
[2] = tested on: MAP3K4
[3] = tested on: MAP4K2
[4] = tested on: MAP4K3
[5] = tested on: MAP4K4
[6] = tested on: MAP4K5
[7] = tested on: MAPKAPK2
[8] = tested on: MAPKAPK5
[9] = tested on: MARK1
[10] = tested on: MARK2
[11] = tested on: MARK3
[12] = tested on: MARK4
[13] = tested on: MAST1
[14] = tested on: T1, MEK1
T1 construct: gene MAP2K1

[15] = tested on: T2, MEK2
T2 construct: gene MAP2K2

[16] = tested on: T3, MEK3
T3 construct: gene MAP2K3

[17] = tested on: T4, MEK4
T4 construct: gene MAP2K4

[18] = tested on: T5, MEK5
T5 construct: gene MAP2K5

[19] = tested on: T6, MEK6
T6 construct: gene MAP2K6

[20] = tested on: MELK
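Further: KINOMEscan kinase panel screen.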

Row | SMILES | %Inh [1] | %Inh [2] | %Inh [3] | %Inh [4] | %Inh [5] | %Inh [6] | %Inh [7] | %Inh [8] | %Inh [9] | %Inh [10] | %Inh [11] | %Inh [12] | %Inh [13] | %Inh [14] | %Inh [15] | %Inh [16] | %Inh [17] | %Inh [18] | %Inh [19] | %Inh [20]
1 | Nc1nc(-c2ccc3c(N)n[nH]c3c2)cc(N2CCC[C@@H](C(=O)Nc3ccccc3)C2)n1.O=C(O)C(F)(F)F.O=C(O)C(F)(F)F [GSK2288359] | 0% | 28% | 0% | 0% | 5% | 6% | 0% | 0% | 0% | 0% | 0% | 0% | 0% | 0% | 8% | 3% | 0% | 50% | 8% | 13%
2 | O=C(c1ccc(-c2cc(-c3c[nH]nc3-c3ccccn3)ccn2)cc1)N1CCCC1 [GW792479] | 11% | 25% | 0% | 0% | 5% | 0% | 0% | 0% | 0% | 4% | 0% | 15% | 12% | 14% | 30% | 20% | 0% | 30% | 0% | 0%
3 | O=c1cc(N2CCOCC2)nc2n(Cc3cccc(Cl)c3)ccn12 [GSK2296823] | 0% | 4% | 0% | 7% | 0% | 0% | 40% | 0% | 0% | 81% | 0% | 5% | 0% | 8% | 0% | 0% | 4% | 13% | 0% | 0%
4 | Fc1ccc(-c2ncn(CCCNCc3ccccc3)c2-c2ccncc2)cc1 | 16% | 7% | 14% | 0% | 0% | 12% | 10% | 19% | 0% | 0% | 5% | 0% | 28% | 26% | 20% | 30% | 0% | 31% | 17% | 5%
5 | Fc1cccc(COc2ccc(Nc3ncnc4sc(-c5ccc[nH]5)cc34)cc2Cl)c1 [GW707818] | 0% | 11% | 7% | 4% | 5% | 3% | 9% | 0% | 12% | 1% | 13% | 14% | 1% | 0% | 0% | 0% | 2% | 27% | 0% | 13%
6 | CS(=O)(=O)CCNCc1ccc(-c2ccc3ncnc(Nc4ccc(OCc5ccccc5)c(Cl)c4)c3c2)o1.Cl [GW574783] | 0% | 0% | 0% | 1% | 0% | 5% | 16% | 0% | 0% | 0% | 3% | 9% | 23% | 10% | 0% | 3% | 15% | 85% | 0% | 23%
7 | CN1CCC(n2cnc(-c3ccc(F)cc3)c2-c2ccnc(NC3CCNCC3)n2)CC1 [SB-229482] | 0% | 1% | 12% | 0% | 0% | 0% | 8% | 6% | 8% | 13% | 0% | 6% | 27% | 0% | 0% | 18% | 0% | 0% | 0% | 0%
8 | Clc1ccc(-c2cc(-c3c[nH]nc3-c3ccccn3)ccn2)cc1 [GW681251] | 0% | 19% | 0% | 0% | 63% | 18% | 13% | 0% | 0% | 0% | 0% | 0% | 0% | 39% | 0% | 0% | 2% | 0% | 0% | 40%
9 | CCc1nc(-c2cccc(N(C)S(=O)(=O)c3ccccc3)c2)c(-c2ccnc(Nc3ccc(N4CCN(C(C)=O)CC4)nc3)n2)s1 [GSK1645895] | 0% | 18% | 0% | 0% | 0% | 17% | 0% | 0% | 0% | 4% | 0% | 0% | 0% | 0% | 3% | 3% | 0% | 99.9% | 24% | 0%
10 | COc1cc2c(Nc3cccc(NC(=O)c4ccccc4)c3)ncnc2cc1OCCCN1CCOCC1 [GSK223810] | 0% | 18% | 0% | 9% | 0% | 43% | 5% | 0% | 11% | 0% | 0% | 22% | 0% | 0% | 3% | 7% | 4% | 80% | 0% | 15%
11 | O=C(NCCCN1CCCC1=O)c1cnc(NCc2cc(Cl)ccc2Cl)nc1NC1CCNCC1 | 57% | 12% | 0% | 16% | 0% | 19% | 0% | 0% | 0% | 0% | 0% | 0% | 0% | 0% | 3% | 0% | 0% | 0% | 0% | 0%
12 | COc1ccc(Nc2nccc(N3CCC(NC(=O)Nc4ccc5c(c4)OCO5)C3)n2)cc1 (stereo not shown) [GSK1379745] | 0% | 15% | 0% | 5% | 5% | 4% | 17% | 0% | 0% | 0% | 13% | 9% | 0% | 0% | 0% | 0% | 25% | 32% | 0% | 0%
13 | COc1ccc(Nc2nccc(N3CCC(NC(=O)c4cccc(NC(C)=O)c4)C3)n2)cc1 (stereo not shown) [GSK1379732] | 0% | 0% | 0% | 0% | 0% | 0% | 0% | 0% | 0% | 0% | 3% | 0% | 42% | 0% | 0% | 0% | 18% | 19% | 0% | 0%
14 | CN1c2ccc(-c3ccc(C(=O)NCCO)cc3)cc2-c2[nH]ncc2S1(=O)=O | 40% | 0% | 26% | 11% | 27% | 25% | 0% | 0% | 38% | 24% | 0% | 35% | 0% | 0% | 27% | 25% | 0% | 68% | 1% | 32%
15 | CC(C)(C)OC(=O)NC1CCCN(c2cc(-c3ccc4c(N)n[nH]c4c3)nc(N)n2)C1 (stereo not shown) [GSK2286096] | 0% | 17% | 0% | 3% | 0% | 0% | 0% | 0% | 0% | 0% | 0% | 0% | 0% | 100% | 0% | 0% | 7% | 30% | 0% | 0%
16 | CSc1nn2c(=O)cc(N3CCOCC3)nc2n1Cc1cccc(Cl)c1Cl [GSK2347225] | 0% | 31% | 0% | 42% | 22% | 12% | 22% | 0% | 0% | 0% | 2% | 3% | 0% | 0% | 5% | 0% | 33% | 48% | 0% | 18%
17 | CCn1c(-c2ccncc2)nc2cnccc21 [SB-735216] | 10% | 23% | 12% | 0% | 1% | 0% | 16% | 29% | 16% | 100% | 96.1% | 8% | 37% | 5% | 11% | 34% | 7% | 25% | 0% | 0%
18 | Cl.O=S(=O)(c1cccc(F)c1)c1ccc(Nc2ncnc3cc(Br)sc23)cc1Cl [GSK306886] | 0% | 9% | 0% | 0% | 0% | 0% | 0% | 0% | 0% | 0% | 0% | 1% | 0% | 0% | 6% | 0% | 22% | 26% | 38% | 0%
19 | Oc1ccc2ncnc(Nc3ccc(OCc4ccccc4)cc3)c2c1 [GI262866] | 0% | 2% | 0% | 11% | 4% | 0% | 16% | 0% | 0% | 0% | 22% | 0% | 0% | 18% | 2% | 0% | 11% | 99.1% | 0% | 0%
20 | CNc1nccc(-c2c(-c3ccc(F)cc3)ncn2CCCN2CCOCC2)n1 [SB-222516] | 0% | 17% | 0% | 0% | 0% | 8% | 0% | 0% | 0% | 9% | 0% | 35% | 20% | 0% | 12% | 15% | 23% | 46% | 0% | 24%

Source: PMC5540273 (PLoS ONE, 2017)
